From the supplement of paper PMC3545927
The list shows a part of the results. How many sequences the whole screen found active is unknown.

Target: furin, P09958
Test: furin cleavage Z-score vs untreated control; higher = more cleavage, active = 3.5 or more, inactive = 1 or less, 8 variable residues between constant flanks
Procedure: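 Multiplexed peptide-cDNA fusion cleavage assay. 8-mer variable peptides flanked by constant Cys-Ala (N-term) and Ala-Gly-Asn-Ala-Ser-Ala-Ser-Ala (C-term) and conjugated to a cDNA oligonucleotide were bead-immobilised via the N-terminus. They were treated with purified furin at a 1:10 enzyme:substrate ratio in 50 mM HEPES pH 7.5, 1 mM CaCl2, 100 mM NaCl for 7.5, 15 or 30 min. Released cDNA was counted by next-generation sequencing, and log counts versus no-furin controls were lowess-adjusted and converted to robust Z-scores.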

Sequence of furin, P09958 (P09958 whole entry): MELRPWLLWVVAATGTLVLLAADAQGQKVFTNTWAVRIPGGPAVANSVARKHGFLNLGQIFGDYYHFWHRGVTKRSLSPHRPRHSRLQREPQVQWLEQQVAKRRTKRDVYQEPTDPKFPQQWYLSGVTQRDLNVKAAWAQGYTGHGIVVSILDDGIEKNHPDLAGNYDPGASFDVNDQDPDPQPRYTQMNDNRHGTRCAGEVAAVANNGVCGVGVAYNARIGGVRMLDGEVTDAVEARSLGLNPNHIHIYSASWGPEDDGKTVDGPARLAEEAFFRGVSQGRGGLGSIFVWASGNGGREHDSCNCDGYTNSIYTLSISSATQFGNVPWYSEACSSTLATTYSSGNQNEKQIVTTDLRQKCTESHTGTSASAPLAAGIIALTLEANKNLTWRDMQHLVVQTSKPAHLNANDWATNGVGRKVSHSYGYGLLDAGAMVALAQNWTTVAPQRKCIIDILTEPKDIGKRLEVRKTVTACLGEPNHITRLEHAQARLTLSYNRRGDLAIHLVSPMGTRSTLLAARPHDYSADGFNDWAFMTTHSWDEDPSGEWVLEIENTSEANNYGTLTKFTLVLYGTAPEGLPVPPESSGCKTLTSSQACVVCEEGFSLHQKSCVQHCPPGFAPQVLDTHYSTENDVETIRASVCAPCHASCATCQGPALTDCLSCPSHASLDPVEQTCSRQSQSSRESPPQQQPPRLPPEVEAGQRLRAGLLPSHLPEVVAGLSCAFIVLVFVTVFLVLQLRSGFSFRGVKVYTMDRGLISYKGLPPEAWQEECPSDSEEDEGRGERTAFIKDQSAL

Row | Sequence | furin cleavage Z-score (7.5 min) | furin cleavage Z-score (15 min) | furin cleavage Z-score (30 min)
1 | CATTPISGSWAGNASASA [HC45] | -0.899 (inactive) | -0.739 (inactive) | -0.823 (inactive)
2 | CASLPCSAHLAGNASASA [HC2485] | -0.663 (inactive) | 0.376 (inactive) | 0.512 (inactive)
3 | CAMRECSQHLAGNASASA [HC1693] | -1.86 (inactive) | 1.41 | 0.442 (inactive)
4 | CASLEVVTSTAGNASASA [HC2277] | -0.584 (inactive) | -0.0293 (inactive) | 0.688 (inactive)
5 | CAYIPRILGPAGNASASA [FS-1875] | -0.849 (inactive) | -0.994 (inactive) | -2.27 (inactive)
6 | CAEVVTSTSVAGNASASA [HC2237] | 0.559 (inactive) | -1.07 (inactive) | -1.09 (inactive)
7 | CATRKTSERSAGNASASA [HC185] | 0.0798 (inactive) | 1.75 | 1.32
8 | CARYIRSERSAGNASASA [FS-1611] | 6.49 (active) | 8.32 (active) | 8.42 (active)
9 | CATTLCSGSWAGNASASA [HC1865] | -0.162 (inactive) | -0.533 (inactive) | 0.486 (inactive)
10 | CATTPCFGSWAGNASASA [HC66] | 0.204 (inactive) | 0.119 (inactive) | -0.471 (inactive)
11 | CARKRRAPLAAGNASASA [FS-2698] | 6.06 (active) | 7.82 (active) | 7.26 (active)
12 | CARKRRAPHGAGNASASA [FS-2493] | 4.63 (active) | 5.64 (active) | 5.6 (active)
13 | CARPFRQVLAAGNASASA [FS-2738] | -0.792 (inactive) | 0.095 (inactive) | -0.451 (inactive)
14 | CARKRRRQHGAGNASASA [FS-2974] | -0.939 (inactive) | -0.0293 (inactive) | 0.389 (inactive)
15 | CARKRRKGKAAGNASASA [FS-2973] | -1.27 (inactive) | 1.85 | 0.732 (inactive)
16 | CALSTTGEIPAGNASASA [HC844] | 0.383 (inactive) | -0.16 (inactive) | 0.771 (inactive)
17 | CARRKRRHHKAGNASASA [FS-1969] | 1.16 | 4.53 (active) | 5.66 (active)
18 | CARRKRKSQRAGNASASA [FS-2402] | 1.07 | 2.8 | 3.58 (active)
19 | CARRKRAGGGAGNASASA [FS-2067] | 4.24 (active) | 4.92 (active) | 5.33 (active)
20 | CARRKRIVGGAGNASASA [FS-2228] | 0.169 (inactive) | 1.22 | 2.08
21 | CARRKRRQTGAGNASASA [FS-2516] | 8.82 (active) | 9.35 (active) | 7.88 (active)
22 | CARRKRLRHRAGNASASA [FS-3054] | -0.105 (inactive) | -0.397 (inactive) | -1.97 (inactive)
23 | CARRKRFPGKAGNASASA [FS-1918] | 0.56 (inactive) | 2.63 | 3.28

Row | Sequence | furin cleavage Z-score (7.5 min) | furin cleavage Z-score (15 min) | furin cleavage Z-score (30 min)
24 | CARSCRILHKAGNASASA [FS-2457] | 0.718 (inactive) | 0.25 (inactive) | 0.502 (inactive)
25 | CAHLEVVTSTAGNASASA [HC2275] | -0.0236 (inactive) | -0.0472 (inactive) | -0.103 (inactive)
26 | CAVTPCSAHLAGNASASA [HC2470] | -2.91 (inactive) | -0.94 (inactive) | -1.39 (inactive)
27 | CATSLTGRDKAGNASASA [HC683] | 0.711 (inactive) | 0.726 (inactive) | 0.633 (inactive)
28 | CAVCTTPCSGAGNASASA [HC1950] | -1.68 (inactive) | 1.7 | 0.388 (inactive)
29 | CAHSTDATSIAGNASASA [HC820] | 0.202 (inactive) | -1.29 (inactive) | 0.297 (inactive)
30 | CATIETITLPAGNASASA [HC896] | -1.51 (inactive) | 0.877 (inactive) | -0.833 (inactive)
31 | CAMEFCSQHLAGNASASA [HC1707] | 0.147 (inactive) | 0.288 (inactive) | -0.0248 (inactive)
32 | CAMEEVSQHLAGNASASA [HC3] | 0.556 (inactive) | 1.13 | 2.1
33 | CARRKRDLDGAGNASASA [FS-3052] | 11.5 (active) | 11.4 (active) | 8.25 (active)
34 | CARRVRDKDGAGNASASA [FS-2300] | 0.77 (inactive) | 1.62 | 2.04
35 | CARRKRQVRRAGNASASA [FS-2370] | 6.85 (active) | 8.4 (active) | 6.39 (active)
36 | CARRKRQIYGAGNASASA [FS-3055] | 2.2 | 5.1 (active) | 6.81 (active)
37 | CARRKKSQDGAGNASASA [FS-1775] | 0.168 (inactive) | -0.316 (inactive) | 0.531 (inactive)
38 | CARRKRQVYGAGNASASA [FS-3204] | 6.12 (active) | 7.43 (active) | 7.08 (active)
39 | CASTGCSAHLAGNASASA [HC2516] | -1.2 (inactive) | 0.402 (inactive) | -0.12 (inactive)
40 | CAFNLRMKRDAGNASASA [FS-525] | 14.3 (active) | 12.3 (active) | 10.8 (active)
41 | CATNLRIKRDAGNASASA [FS-568] | 14.5 (active) | 15.3 (active) | 10.7 (active)
42 | CAVREVPCHRAGNASASA [HC2430] | -1.53 (inactive) | -1.03 (inactive) | -0.128 (inactive)
43 | CAKPGRRGRAAGNASASA [FS-452] | 6.38 (active) | 5.76 (active) | 4.89 (active)
44 | CARPGRRGRPAGNASASA [FS-492] | -0.496 (inactive) | -1.23 (inactive) | -0.0754 (inactive)
45 | CAKRWRRGRAAGNASASA [FS-1596] | 6.85 (active) | 6.38 (active) | 4.94 (active)
46 | CARPGRRVCAAGNASASA [FS-3259] | -0.847 (inactive) | -1.4 (inactive) | -1.34 (inactive)
